Some of the results follow. No count for the full screen is at hand.
Biological target: furin, P09958
Assay: furin cleavage Z-score vs untreated control; higher = more cleavage, active = 3.5 or more, inactive = 1 or less, 8 variable residues between constant flanks
Procedure: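 Multiplexed peptide-cDNA fusion cleavage assay. 8-mer variable peptides flanked by constant Cys-Ala (N-term) and Ala-Gly-Asn-Ala-Ser-Ala-Ser-Ala (C-term) and conjugated to a cDNA oligonucleotide were bead-immobilised via the N-terminus. They were treated with purified furin at a 1:10 enzyme:substrate ratio in 50 mM HEPES pH 7.5, 1 mM CaCl2, 100 mM NaCl for 7.5, 15 or 30 min. Released cDNA was counted by next-generation sequencing, and log counts versus no-furin controls were lowess-adjusted and converted to robust Z-scores.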

Chain of furin, P09958 (P09958 whole entry): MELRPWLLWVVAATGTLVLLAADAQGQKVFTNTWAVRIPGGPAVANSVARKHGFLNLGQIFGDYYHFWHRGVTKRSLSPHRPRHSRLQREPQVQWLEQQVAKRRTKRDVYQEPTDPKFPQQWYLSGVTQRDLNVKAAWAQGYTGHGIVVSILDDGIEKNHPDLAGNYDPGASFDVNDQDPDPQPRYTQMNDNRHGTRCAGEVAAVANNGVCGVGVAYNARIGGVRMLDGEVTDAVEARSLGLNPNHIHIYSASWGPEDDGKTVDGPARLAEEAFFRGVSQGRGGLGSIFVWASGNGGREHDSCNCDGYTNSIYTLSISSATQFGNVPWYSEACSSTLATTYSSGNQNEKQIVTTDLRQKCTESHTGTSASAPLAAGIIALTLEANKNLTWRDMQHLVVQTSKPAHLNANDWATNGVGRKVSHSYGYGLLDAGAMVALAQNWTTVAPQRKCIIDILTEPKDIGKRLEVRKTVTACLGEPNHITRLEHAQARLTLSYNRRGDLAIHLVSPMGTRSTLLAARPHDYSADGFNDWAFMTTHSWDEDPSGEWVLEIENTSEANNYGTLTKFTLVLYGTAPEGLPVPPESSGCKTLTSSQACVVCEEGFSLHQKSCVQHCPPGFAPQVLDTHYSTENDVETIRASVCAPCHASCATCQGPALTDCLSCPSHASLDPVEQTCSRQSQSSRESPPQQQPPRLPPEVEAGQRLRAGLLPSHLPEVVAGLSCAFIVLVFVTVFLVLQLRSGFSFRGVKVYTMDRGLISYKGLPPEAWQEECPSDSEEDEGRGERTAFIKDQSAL

B1: HC1081 (peptide)
chain: CASVGLGKVLAGNASASA
7.5 min
  furin cleavage Z-score: 0.567 (inactive)
15 min
  furin cleavage Z-score: 0.113 (inactive)
30 min
  furin cleavage Z-score: 1.61

B2: FS-1230 (peptide)
chain: CALNSRSARSAGNASASA
7.5 min
  furin cleavage Z-score: 9.33 (active)
15 min
  furin cleavage Z-score: 9.86 (active)
30 min
  furin cleavage Z-score: 8.45 (active)

B3: FS-104 (peptide)
chain: CAVLSRASRSAGNASASA
7.5 min
  furin cleavage Z-score: 9.22 (active)
15 min
  furin cleavage Z-score: 8.83 (active)
30 min
  furin cleavage Z-score: 7.05 (active)

B4: FS-1166 (peptide)
chain: CASKVRKSRSAGNASASA
7.5 min
  furin cleavage Z-score: 10.9 (active)
15 min
  furin cleavage Z-score: 11.3 (active)
30 min
  furin cleavage Z-score: 8.46 (active)

B5: FS-467 (peptide)
chain: CANKSRSARSAGNASASA
7.5 min
  furin cleavage Z-score: 7.95 (active)
15 min
  furin cleavage Z-score: 7.93 (active)
30 min
  furin cleavage Z-score: 7.08 (active)

B6: HC9 (peptide)
chain: CAMEEHSQHLAGNASASA
7.5 min
  furin cleavage Z-score: -0.427 (inactive)
15 min
  furin cleavage Z-score: 0.433 (inactive)
30 min
  furin cleavage Z-score: 0.518 (inactive)

B7: HC411 (peptide)
chain: CASVCGPVYCAGNASASA
7.5 min
  furin cleavage Z-score: -0.739 (inactive)
15 min
  furin cleavage Z-score: -0.0378 (inactive)
30 min
  furin cleavage Z-score: 0.44 (inactive)

B8: HC947 (peptide)
chain: CALSQTKQSGAGNASASA
7.5 min
  furin cleavage Z-score: -0.592 (inactive)
15 min
  furin cleavage Z-score: 0.456 (inactive)
30 min
  furin cleavage Z-score: -0.236 (inactive)

B9: HC337 (peptide)
chain: CAWGVLAGIAAGNASASA
7.5 min
  furin cleavage Z-score: -1.66 (inactive)
15 min
  furin cleavage Z-score: -1.27 (inactive)
30 min
  furin cleavage Z-score: 0.739 (inactive)

B10: HC1305 (peptide)
chain: CAARPDYNPPAGNASASA
7.5 min
  furin cleavage Z-score: -1.38 (inactive)
15 min
  furin cleavage Z-score: -0.196 (inactive)
30 min
  furin cleavage Z-score: -1.47 (inactive)

B11: HC2088 (peptide)
chain: CAVVCCSMSWAGNASASA
7.5 min
  furin cleavage Z-score: -0.556 (inactive)
15 min
  furin cleavage Z-score: 1.09
30 min
  furin cleavage Z-score: 0.406 (inactive)

B12: HC1425 (peptide)
chain: CARCHARKAVAGNASASA
7.5 min
  furin cleavage Z-score: 0.121 (inactive)
15 min
  furin cleavage Z-score: 0.298 (inactive)
30 min
  furin cleavage Z-score: -0.417 (inactive)

B13: HC1840 (peptide)
chain: CACTPCSGSWAGNASASA
7.5 min
  furin cleavage Z-score: -0.759 (inactive)
15 min
  furin cleavage Z-score: -0.736 (inactive)
30 min
  furin cleavage Z-score: -0.368 (inactive)

B14: HC201 (peptide)
chain: CAYPWPLYGNAGNASASA
7.5 min
  furin cleavage Z-score: -0.792 (inactive)
15 min
  furin cleavage Z-score: 1.01
30 min
  furin cleavage Z-score: -0.667 (inactive)

B15: FS-144 (peptide)
chain: CASAHRQPRLAGNASASA
7.5 min
  furin cleavage Z-score: 0.7 (inactive)
15 min
  furin cleavage Z-score: 0.218 (inactive)
30 min
  furin cleavage Z-score: 0.636 (inactive)

B16: FS-189 (peptide)
chain: CARLWRKSRSAGNASASA
7.5 min
  furin cleavage Z-score: 9.72 (active)
15 min
  furin cleavage Z-score: 8.99 (active)
30 min
  furin cleavage Z-score: 8.13 (active)

B17: FS-66 (peptide)
chain: CAPALRSARSAGNASASA
7.5 min
  furin cleavage Z-score: 0.638 (inactive)
15 min
  furin cleavage Z-score: 1.37
30 min
  furin cleavage Z-score: 1.27

B18: HC1259 (peptide)
chain: CASVASSSASAGNASASA
7.5 min
  furin cleavage Z-score: -0.54 (inactive)
15 min
  furin cleavage Z-score: 0.0424 (inactive)
30 min
  furin cleavage Z-score: -0.501 (inactive)

B19: FS-1488 (peptide)
chain: CASKSRVSRLAGNASASA
7.5 min
  furin cleavage Z-score: 3.43
15 min
  furin cleavage Z-score: 1.78
30 min
  furin cleavage Z-score: 3.65 (active)

B20: FS-500 (peptide)
chain: CASKSRSARSAGNASASA
7.5 min
  furin cleavage Z-score: 10.3 (active)
15 min
  furin cleavage Z-score: 8.51 (active)
30 min
  furin cleavage Z-score: 6.45 (active)

B21: FS-52 (peptide)
chain: CALNARYSRSAGNASASA
7.5 min
  furin cleavage Z-score: 8.29 (active)
15 min
  furin cleavage Z-score: 10.6 (active)
30 min
  furin cleavage Z-score: 9.13 (active)

B22: FS-1107 (peptide)
chain: CAYGSRHIRLAGNASASA
7.5 min
  furin cleavage Z-score: 0.267 (inactive)
15 min
  furin cleavage Z-score: 1.21
30 min
  furin cleavage Z-score: 2.07

B23: HC1732 (peptide)
chain: CAMEECSEHLAGNASASA
7.5 min
  furin cleavage Z-score: 0.304 (inactive)
15 min
  furin cleavage Z-score: -1.16 (inactive)
30 min
  furin cleavage Z-score: 0.588 (inactive)

B24: HC2303 (peptide)
chain: CAAVPCHRPSAGNASASA
7.5 min
  furin cleavage Z-score: 0.31 (inactive)
15 min
  furin cleavage Z-score: -0.11 (inactive)
30 min
  furin cleavage Z-score: 0.292 (inactive)

B25: HC220 (peptide)
chain: CALGKVIDTLAGNASASA
7.5 min
  furin cleavage Z-score: -0.0125 (inactive)
15 min
  furin cleavage Z-score: 0.316 (inactive)
30 min
  furin cleavage Z-score: -0.584 (inactive)

B26: HC1874 (peptide)
chain: CATTKCSGSWAGNASASA
7.5 min
  furin cleavage Z-score: -0.691 (inactive)
15 min
  furin cleavage Z-score: -0.337 (inactive)
30 min
  furin cleavage Z-score: -0.205 (inactive)

B27: FS-1292 (peptide)
chain: CATLSRSSRSAGNASASA
7.5 min
  furin cleavage Z-score: 6.97 (active)
15 min
  furin cleavage Z-score: 8.07 (active)
30 min
  furin cleavage Z-score: 7.37 (active)

B28: FS-1469 (peptide)
chain: CANKSRESRPAGNASASA
7.5 min
  furin cleavage Z-score: -0.557 (inactive)
15 min
  furin cleavage Z-score: -0.538 (inactive)
30 min
  furin cleavage Z-score: -0.178 (inactive)

B29: FS-1409 (peptide)
chain: CASGSRSSRSAGNASASA
7.5 min
  furin cleavage Z-score: 0.457 (inactive)
15 min
  furin cleavage Z-score: 1.76
30 min
  furin cleavage Z-score: 2.85

B30: FS-501 (peptide)
chain: CASKSRSSRSAGNASASA
7.5 min
  furin cleavage Z-score: 8.19 (active)
15 min
  furin cleavage Z-score: 9.38 (active)
30 min
  furin cleavage Z-score: 7.93 (active)

B31: FS-180 (peptide)
chain: CANKSRSSRSAGNASASA
7.5 min
  furin cleavage Z-score: 8.13 (active)
15 min
  furin cleavage Z-score: 8.25 (active)
30 min
  furin cleavage Z-score: 6.67 (active)

B32: HC1185 (peptide)
chain: CAPRTCRNMWAGNASASA
7.5 min
  furin cleavage Z-score: -0.106 (inactive)
15 min
  furin cleavage Z-score: 1.74
30 min
  furin cleavage Z-score: 0.874 (inactive)

B33: HC12 (peptide)
chain: CAMEEDSQHLAGNASASA
7.5 min
  furin cleavage Z-score: 1.39
15 min
  furin cleavage Z-score: -0.675 (inactive)
30 min
  furin cleavage Z-score: -1.53 (inactive)

B34: HC292 (peptide)
chain: CADLLVGSATAGNASASA
7.5 min
  furin cleavage Z-score: -0.794 (inactive)
15 min
  furin cleavage Z-score: -0.376 (inactive)
30 min
  furin cleavage Z-score: -2.04 (inactive)

B35: HC2384 (peptide)
chain: CAEVPCHRISAGNASASA
7.5 min
  furin cleavage Z-score: -0.484 (inactive)
15 min
  furin cleavage Z-score: 0.399 (inactive)
30 min
  furin cleavage Z-score: 0.761 (inactive)

B36: FS-2206 (peptide)
chain: CARDQRSVLAAGNASASA
7.5 min
  furin cleavage Z-score: -0.0379 (inactive)
15 min
  furin cleavage Z-score: -0.365 (inactive)
30 min
  furin cleavage Z-score: 2.37

B37: FS-1130 (peptide)
chain: CAKHQRAKRAAGNASASA
7.5 min
  furin cleavage Z-score: 5.65 (active)
15 min
  furin cleavage Z-score: 4.42 (active)
30 min
  furin cleavage Z-score: 4.22 (active)

B38: FS-1420 (peptide)
chain: CASWGRVWRAAGNASASA
7.5 min
  furin cleavage Z-score: 0.424 (inactive)
15 min
  furin cleavage Z-score: -1.01 (inactive)
30 min
  furin cleavage Z-score: 0.706 (inactive)

B39: FS-1569 (peptide)
chain: CASLGRAKRAAGNASASA
7.5 min
  furin cleavage Z-score: 5.19 (active)
15 min
  furin cleavage Z-score: 5.19 (active)
30 min
  furin cleavage Z-score: 3.67 (active)

B40: HC736 (peptide)
chain: CASLLSPRPIAGNASASA
7.5 min
  furin cleavage Z-score: 0.821 (inactive)
15 min
  furin cleavage Z-score: -0.642 (inactive)
30 min
  furin cleavage Z-score: -0.193 (inactive)

B41: HC1635 (peptide)
chain: CAAVRTKLKLAGNASASA
7.5 min
  furin cleavage Z-score: -0.516 (inactive)
15 min
  furin cleavage Z-score: 0.293 (inactive)
30 min
  furin cleavage Z-score: 1.05

B42: FS-3158 (peptide)
chain: CARKKRNVNFAGNASASA
7.5 min
  furin cleavage Z-score: 10.3 (active)
15 min
  furin cleavage Z-score: 10.5 (active)
30 min
  furin cleavage Z-score: 8.52 (active)

B43: FS-2693 (peptide)
chain: CARKKRIFNLAGNASASA
7.5 min
  furin cleavage Z-score: 0.592 (inactive)
15 min
  furin cleavage Z-score: 0.839 (inactive)
30 min
  furin cleavage Z-score: 0.689 (inactive)

B44: FS-2068 (peptide)
chain: CARRKRNVNTAGNASASA
7.5 min
  furin cleavage Z-score: 9.71 (active)
15 min
  furin cleavage Z-score: 10.9 (active)
30 min
  furin cleavage Z-score: 8.02 (active)

B45: FS-1968 (peptide)
chain: CARRKRKNKTAGNASASA
7.5 min
  furin cleavage Z-score: 0.116 (inactive)
15 min
  furin cleavage Z-score: -2.04 (inactive)
30 min
  furin cleavage Z-score: -0.0117 (inactive)

B46: FS-2450 (peptide)
chain: CARRKKQVGTAGNASASA
7.5 min
  furin cleavage Z-score: -0.127 (inactive)
15 min
  furin cleavage Z-score: 1.03
30 min
  furin cleavage Z-score: 0.188 (inactive)

Reference: the supplement of paper PMC3545927
